Compound activity as filed in PubChem.
Tau fluor cs: Counterscreen qHTS for Inhibitors of Tau Fibril Formation, Fluorescence Polarization; tau K18 P301L Alexa594 fluorescence, heparin fibrillization; Potency, µM (titrated, usually from 57.7 µM), inactives show at the highest dose activity change, negative = decrease; hit rate 0.93% among 280,000; AID 1463, 2008; also: potency is read from the fitted curve at half-maximal effect; nearly all actives have a fitted effect of over 55% in size
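Human tau K18 P301L (15 uM unlabeled, 0.24 uM Alexa 594-labeled) in 100 mM sodium acetate pH 7 with 20 uM heparin, 6 hr at 37 C. ThT 30 uM added, 1 hr ambient; Alexa 594 FP and total fluorescence read at 555/632 nm.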
Coupling enz: qHTS Assay for Inhibitors of Fructose-1,6-bisphosphate Aldolase from Giardia Lamblia: Coupling assay counterscreen. coupling enzyme system counterscreen, AmpLite Red fluorescence. hit rate 0.67% among 290,000. activity change, negative = inhibition, % at 58.2 µM, hits read low; in the data active = activity change below about -30%
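Final compound at 57.5 uM, incubated 10 min at RT with coupling enzyme reagent (glyceraldehyde-3-phosphate), then 20 min with substrate and AmpLite Red detection. Fluorescence read at 525/598 nm; tests interference with the coupling assay, not aldolase inhibition.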
Sfp PPTase inh: qHTS Assay for Inhibitors of Bacillus subtilis Sfp phosphopantetheinyl transferase (PPTase); AID 1490, 2009; 4'-phosphopantetheinyl transferase ffp (Bacillus subtilis), Q9F4F7; Potency, µM, for inactives: largest response in the series, negative = inhibition, actives largely listed as inhibitors; hit rate 3.5% among 310,000; Biochemical Sfp PPTase activity, qHTS;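 also: the enzyme is Sfp with the accession as filed and its product quenches rhodamine fluorescence; potency is read from the fitted curve at half-maximal effect; 0% = enzyme reaction without inhibitor and -100% = no enzyme wells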
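Reaction rates are the 30-min fluorescence difference (ex 525, em 598 nm) in wells containing 15 nM Sfp, 5 uM rhodamine-CoA and 12.5 uM BHQ-2-YbbR at pH 7.6 with 10 mM MgCl2.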
Tau FP inhib: qHTS for Inhibitors of Tau Fibril Formation, Fluorescence Polarization; Microtubule-associated protein tau (Homo sapiens), P10636; K18 P301L tau heparin fibrillization, Alexa594 FP, 6 h; Potency, µM (series often up to 57.7 µM), for the others: at the highest dose activity, negative = inhibition, hits mostly inhibitors; hit rate 0.39% among 280,000; also: potency is read from the fitted curve at half-maximal effect; nearly all actives have a fitted effect of over 55% in size
Target sequence (P10636 561-689 P618L limits assumed): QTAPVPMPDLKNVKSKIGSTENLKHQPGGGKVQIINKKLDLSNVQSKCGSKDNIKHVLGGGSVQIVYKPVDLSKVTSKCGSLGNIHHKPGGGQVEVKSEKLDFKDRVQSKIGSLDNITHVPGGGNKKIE
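Human K18 P301L fragment (15 uM unlabeled plus 0.24 uM Alexa 594-labeled) in 100 mM sodium acetate pH 7 with compound, aggregation induced by 20 uM heparin for 6 hr at 37 C. ThT (30 uM) added for 1 hr, then Alexa 594 FP read.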
Tau ThT inhib: qHTS for Inhibitors of Tau Fibril Formation, Thioflavin T Binding; Microtubule-associated protein tau (Homo sapiens), P10636; recombinant tau K18 P301L, heparin-induced fibrillization, ThT fluorescence; Potency, µM (titrated, usually from 57.4 µM), for the others: at the top dose activity, negative = inhibition, hits mostly inhibitors; hit rate 2.1% among 270,000; also: potency is read from the fitted curve at half-maximal effect; nearly all actives have a fitted effect of over 55% in size
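Fibril formation assay: tau K18 P301L at 15 uM with trace Alexa 594 label, heparin inducer 20 uM, pH 7 sodium acetate buffer, 37 C for 6 hr; endpoint ThT signal.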
G9a inh: qHTS Assay for Inhibitors of Histone Lysine Methyltransferase G9a; hit rate 8.8% among 350,000; Histone-lysine N-methyltransferase EHMT2 (Homo sapiens), Q96KQ7; G9a H3K9 monomethylation, AlphaScreen, 2 h; Potency, µM (titrated, usually from 102 µM), for inactives: at the highest dose activity, negative = inhibition, usual class: inhibitors; also: potency is read from the fitted curve at half-maximal effect; nearly all actives have a fitted effect of over 75% in size
Target sequence (Q96KQ7 913-1193 limits assumed): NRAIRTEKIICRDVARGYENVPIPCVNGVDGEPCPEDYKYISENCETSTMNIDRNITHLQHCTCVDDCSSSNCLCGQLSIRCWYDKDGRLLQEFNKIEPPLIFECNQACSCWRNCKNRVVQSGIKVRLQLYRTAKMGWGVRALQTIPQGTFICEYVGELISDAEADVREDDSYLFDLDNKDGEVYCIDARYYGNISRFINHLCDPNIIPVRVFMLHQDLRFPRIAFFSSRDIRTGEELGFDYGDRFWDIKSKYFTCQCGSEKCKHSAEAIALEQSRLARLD
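Signal arises when biotinylated H3K9 peptide, once monomethylated, bridges streptavidin donor and antibody-captured acceptor beads. Enzyme at 20 nM was preincubated 15 min with test compounds; peptide 500 nM and SAM 20 uM then reacted for 2 h.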
An asterisk follows results filed as active; [ ] = another dose, or the depositor's remark. Shown are actives, neighbours in structure and some others; about 11% of the full set was active somewhere. Unless noted, calls follow the shape of the dose curve; as a rule, active = well fitted curve in the direction sought with a large enough effect; inconclusive = small, poorly fitted or top-dose-only effect, or another doubt; inactive = no such curve, though single readings can be large; an effect the other way counts as inactive or inconclusive. Unless noted, % is scaled to controls: 0 for no effect and ±100 for the full control effect.

COc1ccccc1N1CCN(C(=O)C(=O)c2c(C)n(C)c3ccccc23)CC1 was read as Coupling enz 4.7, Sfp PPTase inh 1.4% and G9a inh -4.5%.
Screening O=C(COC(=O)c1ccc(O)cc1)Nc1cccc(S(=O)(=O)NC2=NCCCCC2)c1 returned Tau fluor cs -18.3%, Coupling enz 1.4, Sfp PPTase inh 7.8%, Tau FP inhib -11.3% and Tau ThT inhib -8.7%.
O=[N+]([O-])c1ccc(Nc2c3ccccc3nc3ccccc23)cc1 was read as Tau fluor cs 11.2µM*[quencher], Coupling enz 0.3, Sfp PPTase inh 6.3%, Tau FP inhib inconclusive, Tau ThT inhib 10µM* and G9a inh 12.6µM*.
For CC(=O)N1CCN(CC(=O)Nc2c(Cl)cccc2Cl)CC1 the results were Tau fluor cs 7.0%, Coupling enz -3.5, Sfp PPTase inh -26.4%, Tau FP inhib inconclusive, Tau ThT inhib 8.7% and G9a inh 3.16µM*.
`CCOC(=O)C1CCCN(c2nc3c(S(=O)(=O)c4ccc(Br)cc4)nnn3c3ccsc23)C1` (stereo not given) gave Tau fluor cs -18.5%, Tau FP inhib -11.7%, Tau ThT inhib 4.1% and G9a inh -14.8%[59 µM].
`O=C(O)C=Cc1ccc(Cn2ccnc2)cc1` gave Tau fluor cs -0.3%, Coupling enz -0.6, Sfp PPTase inh inconclusive, Tau FP inhib 3.6% and Tau ThT inhib -1.3%.
`COc1ccc(OC)c(NCc2cccn2-c2nnc(N3CCC(C)CC3)s2)c1` gave Tau fluor cs -24.1%, Tau FP inhib 7.6%, Tau ThT inhib inconclusive and G9a inh 7.94µM*.
Screening O=C(CCc1ccccc1)N=C1SC2CS(=O)(=O)CC2N1c1ccccc1 (stereo not given) returned Sfp PPTase inh 4.5% and G9a inh 8.3%.
`Cc1ccc(N2CCN(C(=O)c3ccccc3NC(=O)c3ccccc3C(=O)O)CC2)cc1` gave Tau fluor cs -1.0%, Coupling enz -0.9, Sfp PPTase inh 14.7%, Tau FP inhib 2.2%, Tau ThT inhib -15.7% and G9a inh 56.2µM*.
Screening Cc1cc(C)cc(C(N)=Nc2cccc(C#N)c2)c1 returned Coupling enz 0.6, Sfp PPTase inh 6.7% and G9a inh 9.7%[2.33 µM].
For CC(=O)Oc1cc2c3c(c1)/C(=C1/SC(=S)NC1=O)C(=O)N3C(C)(C)C=C2C the results were Tau fluor cs 7.08µM*[quencher], Coupling enz -18.1, Sfp PPTase inh 35.5µM*, Tau FP inhib inconclusive, Tau ThT inhib 7.08µM* and G9a inh 8.91µM*.
`CCNC(=S)/N=C(/Nc1ccc(OC)cc1)Nc1nc(C)cc(C)n1` gave Tau fluor cs -25.3%, Coupling enz 0.5, Sfp PPTase inh 3.16µM*, Tau FP inhib -7.3%, Tau ThT inhib -11.7% and G9a inh -44.4%.
`O=C(Cc1ccc(Br)c2ccccc12)N/N=C/c1ccccn1` gave Tau fluor cs inconclusive, Coupling enz 0.7, Sfp PPTase inh -3.6%, Tau FP inhib -14.9%, Tau ThT inhib inconclusive and G9a inh 43.6%[59 µM].
Screening CC1=NN(CCC#N)C(=O)/C1=C/c1ccc(N(C)C)cc1 returned Tau fluor cs -10.4%, Coupling enz -7.2, Sfp PPTase inh 3.9%, Tau FP inhib -7.4%, Tau ThT inhib 25.1µM* and G9a inh inconclusive.
For Cc1cc(NC(=O)Nc2ccc(N(C)C)cc2)c2cc(F)cc(F)c2n1 the results were Tau fluor cs 7.94µM*[quencher], Coupling enz -0.8, Sfp PPTase inh inconclusive, Tau FP inhib -6.1% and Tau ThT inhib inconclusive.
Screening COc1cc(C(=O)Nc2ccc(N(C)C)cc2)cc(OC)c1OC returned Tau fluor cs -17.4%, Coupling enz 0.2, Sfp PPTase inh 1.6%, Tau FP inhib 10.3%, Tau ThT inhib 15.8µM* and G9a inh 44.7µM*.
O=C(O)c1cccc(N/N=C/c2cc(Br)cc(Br)c2O)c1 was read as Tau fluor cs 17.8µM*[quencher], Coupling enz 2.7, Sfp PPTase inh 8.9%, Tau FP inhib inconclusive, Tau ThT inhib 11.2µM* and G9a inh inconclusive.
For Cc1ccc(NNC(=O)c2ccno2)cc1Cl the results were Tau fluor cs -18.2%, Coupling enz -14.1, Sfp PPTase inh 1.0%, Tau FP inhib -5.0%, Tau ThT inhib inconclusive and G9a inh 8.91µM*.
For CC1CCCC(C)N1/N=C/c1cc(Br)c(O)c(Br)c1 (stereo not given) the results were Tau fluor cs -5.4%, Coupling enz 1.2, Sfp PPTase inh 56.2µM*, Tau FP inhib -2.0%, Tau ThT inhib -2.1% and G9a inh 5.62µM*.
Screening COc1ccc(NC(=O)Nc2nnc(N3CCC(C)CC3)s2)cc1OC returned Tau fluor cs inconclusive, Coupling enz 3.0, Sfp PPTase inh 17.4%, Tau FP inhib inconclusive, Tau ThT inhib -15.2% and G9a inh inconclusive.
COc1ccc(C(=O)N/C(=C/c2ccc(Cl)cc2)C(=O)Nc2ccc(C(=O)O)cc2)cc1 was read as Sfp PPTase inh 16.4% and G9a inh inconclusive.
For CC1=CC(C)[C@@H]2COC(c3ccc(O)cc3)[C@H]1C2C (stereo not given in full) the results were Coupling enz 2.4, Sfp PPTase inh 7.4% and G9a inh 7.9%[2.33 µM].
Screening CCN1CCN(CCn2c(=S)[nH]c3ccccc3c2=O)CC1 returned Tau fluor cs -7.7%, Coupling enz 0.8, Sfp PPTase inh 1.2%, Tau FP inhib -6.1%, Tau ThT inhib -17.2% and G9a inh inconclusive.
Screening CCOc1ccccc1NC(=S)Nn1cnnc1 returned Sfp PPTase inh 7.08µM* and G9a inh 1.78µM*.
